Laboratory results from PubChem BioAssay (NCATS).
The source made the active and inactive calls. Unless noted, the call rests on the fitted dose curve; in most records, active means well fitted curve in the direction sought with a large enough effect; inconclusive means small, poorly fitted or top-dose-only effect, or another doubt; inactive means no such curve, though single readings can be large; an effect the other way counts as inactive or inconclusive.

Tests used:
[1] = Cellular Toxicity (caspase-3) Jurkat (AID 655); settings: Jurkat caspase-3 activation, luminescence; caspase-3 activation: at 92.2 µM (top of the series), DMSO = 0%, tamoxifen = 100%;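 further: cells exposed to compound for 16 h at 37 °C before reading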; further: potency means the concentration at half of the fitted maximal effect
Outline: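 5000 Jurkat cells/well; compound 16 hr, 37 °C; Caspase-Glo 3/7 added, 20 min RT; luminescence read. Norm: DMSO = 0%, tamoxifen 100 uM = 100%. AC50, Hill model.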

[2] = Cellular Toxicity (caspase-3) H-4-II-E (AID 663); settings: H-4-II-E rat hepatoma, scaled: DMSO 0%, 100 µM tamoxifen 100%; at 92.2 µM (top of the series);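 further: cells exposed to compound for 16 hr before readout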
Outline: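 Apoptosis induction is scored as increased luminescence from caspase 3/7 substrate cleavage in rat hepatoma H-4-II-E cells exposed to compound for 16 hr. Activity is scaled between DMSO and 100 uM tamoxifen.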

[3] = MultiTox-Fluor Cytotoxicity Assay - LYMP1-002 - Dead Cells (AID 960); further: nearly all actives have a fitted effect of over 60% in size; further: potency means the concentration at half of the fitted maximal effect
Outline: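 Human lymphoblastoid LYMP1-002 cells, 2500/well, treated 16 h at 37 C; dead-cell protease cleavage of bis-AAF-R110 read by fluorescence (485/520); normalized to DMSO and 15 uM tetraoctylammonium bromide; AC50 from Hill fit.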

[4] = Cell Viability - LYMP2-004 (AID 966); further: nearly all actives have a fitted effect of over 65% in size; further: potency means the concentration at half of the fitted maximal effect
Outline: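 Lymphoblastoid LYMP2-004 cells, 2500 per well, were preincubated for 5 hr and then treated with compound for 24 h at 37 C in complete medium. Viability was read as cellular ATP by CellTiter-Glo luminescence, and AC50 values were taken from Hill fits to concentration-response data.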

[5] = Cell Viability - LYMP2-007 (AID 979);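 further: cells exposed to compound for 24 h before reading; nearly all actives have a fitted effect of over 60% in size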; further: potency means the concentration at half of the fitted maximal effect
Outline: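 Human lymphoblastoid LYMP2-007 cells (2500/well) preincubated 5 h at 37 C, then treated 24 h at 37 C in complete medium. Viability by CellTiter-Glo ATP luminescence after 30 min at room temperature; AC50 from Hill fits.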

[6] = Cell Viability - LYMP2-012 (AID 982);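 further: cellular ATP by luciferase luminescence where a drop means cytotoxicity; cells exposed to compound for one day before reading; nearly all actives have a fitted effect of over 55% in size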; further: potency means the concentration at half of the fitted maximal effect
[7] = Cell Viability - LYMP2-014 (AID 983); further: nearly all actives have a fitted effect of over 50% in size; further: potency means the concentration at half of the fitted maximal effect
Outline: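 LYMP2-014 human lymphoblastoid cells, 2500/well, treated 24 h at 37 C in complete medium; viability by CellTiter-Glo ATP luminescence after 30 min at room temperature. AC50 from Hill fits of qHTS concentration-response; tetraoctylammonium bromide positive control.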

[8] = Cell Viability - LYMP2-020 (AID 986); further: nearly all actives have a fitted effect of over 55% in size; further: potency means the concentration at half of the fitted maximal effect
Outline: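 Human lymphoblastoid LYMP2-020 cells (2500/well) preincubated 5 h at 37 C, then treated 24 h at 37 C. Viability measured as intracellular ATP by CellTiter-Glo luminescence after 30 min at room temperature; AC50 from Hill fits.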

[9] = Cell Viability - LYMP2-022 (AID 987); further: nearly all actives have a fitted effect of over 55% in size; further: potency means the concentration at half of the fitted maximal effect
Outline: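 LYMP2-022 lymphoblastoid cells (2500/well, complete medium) were treated with compounds for 24 hours at 37 C; intracellular ATP was then read by CellTiter-Glo luminescence after 30 min at room temperature. AC50 values were derived from Hill-equation fits.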

[10] = Cell Viability - LYMP2-024 (AID 988); further: nearly all actives have a fitted effect of over 60% in size; further: potency means the concentration at half of the fitted maximal effect
Outline: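 Human lymphoblastoid LYMP2-024 cells (2500/well) rested 5 hr, then treated with compound for 24 hr at 37 C in complete medium. Viability was measured as intracellular ATP by CellTiter-Glo luminescence. AC50 values came from Hill-equation fits.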

[11] = target: Estrogen receptor (Homo sapiens) (UniProt P03372); assay: qHTS assay for small molecule antagonists of estrogen receptor alpha signaling (AID 588513; active means well fitted curve in the direction sought with a large enough effect in the signal ratio, with a control signal flat, not every such curve was filed as active; inconclusive means small, poorly fitted or top-dose-only effect, or effect the other way, or a change in a side signal; inactive means no such curve, though single readings can be large or run the other way; the % refers to the signal ratio; further: potency means the concentration at half of the fitted maximal effect)
Outline: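 Fluorescence from CCF4 substrate after 2 h at room temperature gave reporter activity; cells had been exposed to compound and 0.5nM 17-beta-estradiol for 18 h at 37 C. Hill-equation fitting yielded IC50 and maximal response.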

[12] = qHTS assay for small molecule activators of the p53 signaling pathway (AID 651743; active means well fitted activation curve with a large enough effect in the signal ratio, not every such curve was filed as active; inconclusive means small, poorly fitted or top-dose-only effect, or a change in a side signal; the % refers to the signal ratio; further: % of control where 0% means no effect); settings: HCT-116 p53RE-bla, beta-lactamase FRET ratio, 16 h; activation: hits give high values
Outline: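 Read-out is fluorescence intensity from the LiveBLAzer B/G FRET substrate, added for 2 hours at room temperature after HCT-116 p53RE-bla cells had been incubated with compounds for 16 hours at 37 C.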

[13] = target: Nuclear receptor ROR-gamma (Homo sapiens) (UniProt P51449); assay: qHTS assay for small molecule antagonists of the retinoid-related orphan receptor gamma (ROR-gamma) signaling pathway (AID 651802); further: nearly all actives have a fitted effect of over 60% in size; further: potency means the concentration at half of the fitted maximal effect
Outline: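 CHO cells with TET-inducible ROR-gamma and RORE-luciferase reporter, dosed then doxycycline-induced. After 16 h at 37C, One-Glo luminescence read; decreased signal indicates antagonism.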

[14] = Cell Viability - HepG2 (AID 433; calls by dose curve;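 further: potency means the concentration at half of the fitted maximal effect; cells exposed to compound for 40 hours; potency for ATP loss meaning cytotoxicity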); settings: qHTS
Outline: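 Read-out is luciferase-based quantitation of cellular ATP as a measure of viable HepG2 cells after 40 h treatment at 37 °C. Signal decrease is scaled between DMSO-only and 100 uM tamoxifen controls, with AC50 fitted by the Hill equation.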

[15] = MultiTox-Fluor Cytotoxicity Assay - LYMP1-001 - Dead Cells (AID 946); further: potency means the concentration at half of the fitted maximal effect
Outline: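 Seed 2500 LYMP1-001 cells/well, incubate 5 hr at 37 C; add compound, 16 hr at 37 C; add MultiTox-Fluor reagent, 60 min RT; read dead-cell fluorescence Ex/Em=485/520. Normalize to DMSO and 15 uM tetraoctylammonium bromide.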

[16] = MultiTox-Fluor Cytotoxicity Assay - LYMP1-001 - Live Cells (AID 947); further: potency means the concentration at half of the fitted maximal effect
[17] = MultiTox-Fluor Cytotoxicity Assay - LYMP1-003 - Dead Cells (AID 961); further: nearly all actives have a fitted effect of over 70% in size; further: potency means the concentration at half of the fitted maximal effect
Outline: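 LYMP1-003 lymphoblastoid, 2500 cells/well, 5 hr settle then 16 hr cpd at 37 C; MultiTox-Fluor reagent 60 min RT; Ex/Em 485/520 dead-cell signal; norm. DMSO = 0%, 15 uM tetraoctylammonium bromide = 100%; Hill AC50.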

[18] = qHTS assay for small molecule antagonists of the retinoid-related orphan receptor gamma (ROR-gamma) signaling pathway - cell viability counter screen (AID 720652; active means well fitted curve in the direction sought with a large enough effect in the repeat runs; inconclusive means weak or mixed curves; inactive means no such curve, though single readings can be large; an effect the other way counts as inactive or inconclusive;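 further: compound exposure lasted 16 hr before ATP read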; further: potency means the concentration at half of the fitted maximal effect)
Outline: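 CHO cells carrying TET-inducible ROR and RORE-luciferase reporter, plated 5 hr, then dosed with compound plus doxycycline. After 16 hr at 37 C, viability read as intracellular ATP by CellTiter-Glo luminescence.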

[19] = qHTS assay for cell viability of the p53RE-bla HCT-116 cell line (AID 743292); further: nearly all actives have a fitted effect of over 55% in size; further: potency means the concentration at half of the fitted maximal effect
Outline: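 Intracellular ATP of p53RE-bla HCT-116 cells measured by luciferase luminescence following 16 h compound incubation at 37 C; DMSO-only wells served as vehicle controls.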

[20] = target: Glucocorticoid receptor (Homo sapiens) (UniProt P04150); assay: GR-EFC Redistribution (AID 451; calls by dose curve; further: potency means the concentration at half of the fitted maximal effect); settings: CHO-K1 GR-EFC translocation, beta-gal luminescence, 2 h
Outline: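 Translocation of GR-ED fusion to nuclear EA restores b-gal, read by luminescence after 1 h room-temperature detection. Engineered CHO-K1 biosensor cells, 1,000/well, exposed 2 h at 37 C to titrations up to 46 uM final.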

Sequence of Estrogen receptor (Homo sapiens) (P03372 whole entry, looked up): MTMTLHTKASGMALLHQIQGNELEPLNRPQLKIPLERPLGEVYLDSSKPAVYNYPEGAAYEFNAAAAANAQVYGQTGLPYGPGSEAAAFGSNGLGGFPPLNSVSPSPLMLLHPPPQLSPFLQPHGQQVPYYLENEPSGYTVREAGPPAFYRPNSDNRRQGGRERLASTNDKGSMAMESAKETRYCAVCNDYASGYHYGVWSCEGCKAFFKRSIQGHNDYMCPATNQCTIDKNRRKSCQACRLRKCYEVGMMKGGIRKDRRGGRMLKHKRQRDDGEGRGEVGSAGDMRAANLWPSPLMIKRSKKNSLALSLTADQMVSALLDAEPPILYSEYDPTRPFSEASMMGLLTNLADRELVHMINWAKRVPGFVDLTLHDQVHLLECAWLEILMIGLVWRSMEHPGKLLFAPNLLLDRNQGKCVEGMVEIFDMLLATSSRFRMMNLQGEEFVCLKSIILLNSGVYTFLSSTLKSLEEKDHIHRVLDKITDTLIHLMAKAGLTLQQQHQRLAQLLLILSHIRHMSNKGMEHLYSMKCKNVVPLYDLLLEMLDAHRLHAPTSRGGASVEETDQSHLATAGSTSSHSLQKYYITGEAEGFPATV
Sequence of Nuclear receptor ROR-gamma (Homo sapiens) (P51449 whole entry, looked up): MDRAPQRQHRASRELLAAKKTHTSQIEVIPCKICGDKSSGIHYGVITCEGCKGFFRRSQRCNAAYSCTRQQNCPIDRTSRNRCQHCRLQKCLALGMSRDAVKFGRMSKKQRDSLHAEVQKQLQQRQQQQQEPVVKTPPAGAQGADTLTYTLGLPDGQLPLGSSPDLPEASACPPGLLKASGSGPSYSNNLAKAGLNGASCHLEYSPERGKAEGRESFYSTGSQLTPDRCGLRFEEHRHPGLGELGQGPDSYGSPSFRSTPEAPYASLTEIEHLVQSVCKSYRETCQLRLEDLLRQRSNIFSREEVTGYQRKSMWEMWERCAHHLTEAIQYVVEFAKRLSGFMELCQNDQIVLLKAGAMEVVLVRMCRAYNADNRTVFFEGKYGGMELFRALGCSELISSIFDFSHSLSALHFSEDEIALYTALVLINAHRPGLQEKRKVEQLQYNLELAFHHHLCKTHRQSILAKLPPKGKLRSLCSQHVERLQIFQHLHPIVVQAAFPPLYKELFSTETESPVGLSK
Sequence of Glucocorticoid receptor (Homo sapiens) (P04150 whole entry, looked up, the tested form may be a part): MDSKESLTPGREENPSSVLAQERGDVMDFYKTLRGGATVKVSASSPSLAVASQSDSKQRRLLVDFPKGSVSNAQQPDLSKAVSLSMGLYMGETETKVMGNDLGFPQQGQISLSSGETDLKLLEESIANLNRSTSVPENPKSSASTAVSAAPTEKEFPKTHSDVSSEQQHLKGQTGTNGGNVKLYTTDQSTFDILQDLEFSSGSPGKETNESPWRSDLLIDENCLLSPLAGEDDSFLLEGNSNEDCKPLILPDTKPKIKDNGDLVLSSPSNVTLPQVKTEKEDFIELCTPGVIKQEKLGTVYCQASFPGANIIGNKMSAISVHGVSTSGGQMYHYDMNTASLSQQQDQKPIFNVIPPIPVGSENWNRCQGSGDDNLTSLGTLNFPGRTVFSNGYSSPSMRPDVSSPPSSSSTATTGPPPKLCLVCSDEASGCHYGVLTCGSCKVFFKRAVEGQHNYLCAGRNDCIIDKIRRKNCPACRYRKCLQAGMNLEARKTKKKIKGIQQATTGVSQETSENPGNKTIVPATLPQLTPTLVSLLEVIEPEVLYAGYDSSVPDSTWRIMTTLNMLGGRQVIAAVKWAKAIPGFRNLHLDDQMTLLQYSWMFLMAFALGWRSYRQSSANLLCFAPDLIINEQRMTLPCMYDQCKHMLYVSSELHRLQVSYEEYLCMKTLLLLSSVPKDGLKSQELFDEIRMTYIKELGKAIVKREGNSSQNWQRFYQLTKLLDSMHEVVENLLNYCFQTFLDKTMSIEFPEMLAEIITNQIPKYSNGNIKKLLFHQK

Clc1ccc(C(c2ccc(Cl)cc2)C(Cl)Cl)cc1
inactive: caspase-3 activation [1] 22.6% | Potency [4] | Potency [5] | Potency [6] | Potency [7] | Potency [8] | Potency [9] | Potency [10] | activation [12] 6.6%
active: caspase-3 activation [2] 87.3% | Potency [3] 15.8 µM | Potency [11] 39.8 µM [inconclusive] | Potency [13] 37.6 µM

COP(=O)(OC)O/C(=C\Cl)c1cc(Cl)c(Cl)cc1Cl
inactive: Potency [14] > 92 µM | caspase-3 activation [2] 2.54% | Potency [15] | Potency [16] | Potency [3] | Potency [17] | Potency [8] | Potency [11] | activation [12] -0.853% | Potency [18] | Potency [19]
active: Potency [6] 50.1 µM

O=C(O)C1C(C(=O)O)C2(Cl)C(Cl)=C(Cl)C1(Cl)C2(Cl)Cl (stereo not given)
inactive: Potency [14] > 92 µM | caspase-3 activation [1] -0.527% | caspase-3 activation [2] -0.161% | Potency [15] | Potency [16] | Potency [3] | Potency [17] | Potency [4] | Potency [5] | Potency [6] | Potency [7] | Potency [8] | Potency [9] | Potency [10] | Potency [11] | activation [12] -3.18% | Potency [13] | Potency [18] | Potency [19]

O=C(CCl)c1ccccc1
active: Potency [15] 50.1 µM | Potency [3] 25.1 µM | Potency [17] 31.6 µM | Potency [4] 10 µM | Potency [5] 10 µM | Potency [6] 10 µM | Potency [7] 12.6 µM | Potency [8] 7.94 µM | Potency [9] 6.31 µM | Potency [10] 7.94 µM | Potency [13] 16.8 µM | Potency [18] 29.8 µM
inactive: caspase-3 activation [1] -8.71% | caspase-3 activation [2] -5.13% | activation [12] 2.08% | Potency [19]

ClC1=C(Cl)C2(Cl)C3C(Cl)C(Cl)CC3C1(Cl)C2(Cl)Cl (stereo not given)
active: caspase-3 activation [1] 81.5% | Potency [17] 50.1 µM | Potency [13] 37.6 µM | Potency [18] 66.8 µM
inactive: Potency [14] > 92 µM | Potency [15] | Potency [6] | Potency [7] | activation [12] 0.792%

C[C@@H]1CC[C@@]2(OC1)O[C@H]1[C@@H](O)[C@H]3[C@@H]4CC[C@H]5C[C@@H](O[C@@H]6O[C@H](CO)[C@H](O[C@@H]7O[C@H](CO)[C@@H](O)[C@H](O[C@@H]8OC[C@@H](O)[C@H](O)[C@H]8O)[C@H]7O[C@@H]7O[C@H](CO)[C@@H](O)[C@H](O[C@@H]8O[C@H](CO)[C@@H](O)[C@H](O)[C@H]8O)[C@H]7O)[C@H](O)[C@H]6O)[C@H](O)C[C@]5(C)[C@H]4CC[C@]3(C)[C@H]1[C@@H]2C
inactive: caspase-3 activation [2] -3.54%
active: Potency [14] 11.9 µM | Potency [16] 12.6 µM | Potency [17] 10 µM | Potency [4] 12.6 µM | Potency [5] 25.1 µM | Potency [6] 15.8 µM | Potency [7] 25.1 µM | Potency [8] 12.6 µM | Potency [9] 15.8 µM | Potency [10] 12.6 µM | Potency [11] 8.91 µM [inconclusive] | Potency [18] 11.9 µM

COC[C@H]1OC(=O)c2coc3c2[C@@]1(C)C1=C(C3=O)[C@H]2CCC(=O)[C@@]2(C)C[C@H]1OC(C)=O
inactive: Potency [20] > 46 µM

CC(C)CC(C)Nc1ccc(Nc2ccccc2)cc1 (stereo not given)
inactive: Potency [14] > 92 µM | caspase-3 activation [1] 17.5% | Potency [19]
active: Potency [17] 50.1 µM | Potency [4] 25.1 µM | Potency [5] 39.8 µM | Potency [6] 39.8 µM | Potency [7] 39.8 µM | Potency [8] 39.8 µM | Potency [9] 31.6 µM | Potency [10] 25.1 µM | Potency [11] 25.1 µM [inconclusive] | Potency [13] 37.6 µM | Potency [18] 59.6 µM

CC(=O)[O-].CC(=O)[O-].O.O.[Cd+2]
active: Potency [5] 39.8 µM | Potency [18] 8.41 µM
inactive: caspase-3 activation [1] 4.84% | caspase-3 activation [2] 0.407% | Potency [15] | Potency [16] | Potency [3] | Potency [19]

OC(c1ccc(Cl)cc1)(c1ccc(Cl)cc1)C(Cl)(Cl)Cl
inactive: Potency [15] | Potency [16] | Potency [17] | Potency [4] | Potency [5] | Potency [6] | Potency [7] | Potency [8] | Potency [9] | Potency [10] | Potency [11]
active: Potency [19] 50.1 µM

O=[N+]([O-])c1ccccc1Cl
inactive: Potency [14] > 92 µM

Cc1ccc2ccccc2c1C
inactive: Potency [14] > 92 µM

N#CC(Cl)Cl
inactive: caspase-3 activation [2] 0.178% | Potency [15] | Potency [16] | Potency [3] | Potency [17] | Potency [4]
active: Potency [1] 5.01 µM | Potency [5] 20 µM | Potency [7] 50.1 µM | Potency [8] 10 µM | Potency [13] 33.5 µM | Potency [18] 21.1 µM | Potency [19] 44.7 µM

Nc1ccccc1C(=O)OCCc1ccccc1
inactive: Potency [14] > 92 µM | caspase-3 activation [1] -5.89% | caspase-3 activation [2] -2.95% | Potency [15] | Potency [16] | Potency [3] | Potency [17] | Potency [4] | Potency [5] | Potency [6] | Potency [7] | Potency [8] | Potency [9] | Potency [10] | activation [12] -0.792% | Potency [13] | Potency [18] | Potency [19]

O=[N+]([O-])C(Br)Br
inactive: Potency [15] | Potency [16] | Potency [3] | Potency [17] | activation [12] 12.3% | Potency [19]
active: Potency [4] 25.1 µM | Potency [5] 10 µM | Potency [6] 12.6 µM | Potency [7] 15.8 µM | Potency [8] 12.6 µM | Potency [9] 12.6 µM | Potency [10] 7.94 µM | Potency [13] 18.8 µM | Potency [18] 18.8 µM
